Pol kappa inh = qHTS for Inhibitors of Polymerase Kappa; DNA polymerase kappa (Homo sapiens), Q9UBT6; purified Pol kappa, fluorescent DNA synthesis assay, 10 min; Potency, µM (top dose mostly 107 µM), inactives show at the top dose activity, negative = inhibition, most hits filed as inhibitors; hit rate 0.53% among 400,000; further: potency means the concentration at half of the fitted maximal effect; on the % scale 0 is the no-effect control and ±100 the full control effect
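Kinetic fluorescence screen: compound preincubated 15 min RT with 10 nM enzyme; 50 nM substrate (final) initiates; reads at 0/10 min.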
PI5P4Ka inh = qHTS for Inhibitors of phosphatidylinositol 5-phosphate 4-kinase (PI5P4K). Phosphatidylinositol 5-phosphate 4-kinase type-2 alpha (Homo sapiens), P48426. hit rate 1.2% among 330,000. max response, %. PI5P4Kalpha enzyme, ADP-Glo luminescence, 60 min; active compounds read low; active means max response of -50% or lower; inconclusive means between -30% and -50%; inactive means -30% or higher; further: value at the top dose of about 77 µM; on the % scale 0 is the no-effect control and ±100 the full control effect
Target sequence (P48426 whole entry, looked up): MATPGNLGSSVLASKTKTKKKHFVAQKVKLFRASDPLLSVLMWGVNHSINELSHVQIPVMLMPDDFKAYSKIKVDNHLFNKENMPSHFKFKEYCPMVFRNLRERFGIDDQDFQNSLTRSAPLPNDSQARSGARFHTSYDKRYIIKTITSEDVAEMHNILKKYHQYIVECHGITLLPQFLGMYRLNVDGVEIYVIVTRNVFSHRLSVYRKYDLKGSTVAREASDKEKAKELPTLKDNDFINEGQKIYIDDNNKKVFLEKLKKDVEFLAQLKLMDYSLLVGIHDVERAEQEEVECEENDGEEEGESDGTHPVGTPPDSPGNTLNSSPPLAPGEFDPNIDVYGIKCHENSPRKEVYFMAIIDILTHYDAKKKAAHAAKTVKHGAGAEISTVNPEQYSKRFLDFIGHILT
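Reactions run in 0.038 M HEPES pH 7.4, 0.28 mM EGTA, 0.1% CHAPS and 5% DMSO, with PI5P4Kalpha, substrate, compound and 5 microM ATP final, one hour at room temperature. Readout is ADP-Glo luminescence.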
Pol iota inh = qHTS for Inhibitors of Polymerase Iota; DNA polymerase iota (Homo sapiens), Q9UNA4; Pol iota fluorescent replication assay, 10 min; Potency, µM (titrated, usually from 115 µM), inactives show top-dose activity, negative = inhibition, hits mostly inhibitors; hit rate 1% among 390,000; further: potency means the concentration at half of the fitted maximal effect
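Pol iota at 10 nM preincubated 15 min with compounds at room temperature; reaction started with fluorescent substrate, 50 nM final. Fluorescence read kinetically at 0 and 10 min; buffer-only wells as negative control.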
WRN helicase inh = qHTS for Inhibitors of WRN Helicase; Bifunctional 3'-5' exonuclease/ATP-dependent helicase WRN (Homo sapiens), Q14191; WRN helicase unwinding, fluorescent forked duplex, kinetic; Potency, µM (top dose mostly 114 µM), without a hit: top-dose activity change, negative = inhibition, hits mostly inhibitors; hit rate 0.46% among 360,000; further: potency means the concentration at half of the fitted maximal effect; on the % scale 0 is the no-effect control and ±100 the full control effect; nearly all actives have a fitted effect of over 55% in size
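WRN at 20 nM final preincubated with compound 15 min at room temperature; reaction started with 100 nM fluorophore/quencher forked duplex oligonucleotide and 2 mM ATP final. Unwinding followed kinetically by red fluorescence (ex 525, em 598 nm).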
POLH inh = qHTS for Inhibitors of Polymerase Eta | recombinant Pol eta, fluorescent DNA replication assay | Potency, µM (top dose mostly 114 µM), without a hit: at the top dose activity change, negative = inhibition, actives largely listed as inhibitors | hit rate 1.2% among 390,000 | AID 588591, 2011; further: potency means the concentration at half of the fitted maximal effect; on the % scale 0 is the no-effect control and ±100 the full control effect
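Pol eta at 10 nM preincubated with compounds 15 min at room temperature; reaction started with fluorescent substrate (50 nM final) and read kinetically at 0 and 10 min.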
Pol beta inh = qHTS Assay for Inhibitors of DNA Polymerase Beta | Pol beta primer extension/strand displacement, fluorescence kinetic | P06746 | Potency, µM (top dose mostly 114 µM), inactives show at the highest dose activity change, negative = inhibition, most hits filed as inhibitors | hit rate 1.3% among 340,000; further: potency means the concentration at half of the fitted maximal effect; on the % scale 0 is the no-effect control and ±100 the full control effect
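Values derive from four-parameter Hill fits of normalized kinetic data: reads at 0 and 10 min following addition of 50 nM substrate to 10 nM Pol beta preincubated 15 min with compound.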
Numbers without * were called inactive; ? = inconclusive; . = no result shown; [ ] = dose if it differs, or a comment. A selection: hits, their analogues and other compounds. The true share with any hit is near 2.8%. Unless noted, the call rests on the fitted dose curve; in most records, active means well fitted curve in the direction sought with a large enough effect; inconclusive means small, poorly fitted or top-dose-only effect, or another doubt; inactive means no such curve, though single readings can be large; an effect the other way counts as inactive or inconclusive.

SMILES | Pol kappa inh | PI5P4Ka inh | Pol iota inh | WRN helicase inh | POLH inh | Pol beta inh
CCOC(=O)Cc1ccc(NS(=O)(=O)c2ccc(SC)cc2)cc1 | -3% | 11 | 8% | -2% | -6% | 12%
O=C(CSc1ncnc2sccc12)N1CCCCC1 | -7% | -4 | 21% | -14% | -21% | .
Cc1ccc(-c2c(C3C4C=CCC(C)C4C(=O)N3Cc3ccccc3)ccc3ccccc23)cc1 (stereo unspecified) | -2% | . | 21% | . | . | .
O=C1CSC(=S)N1N=Cc1ccc2c(c1)OCO2 | -9% | -51* | ? | ? | 4% | .
Cc1c(OC(C)C(=O)NCCCn2ccnc2)ccc2c3c(c(=O)oc12)CCC3 (stereo unspecified) | 14% | 1 | -22% | -2% | -6% | 91%
Cc1[nH]n2cnnc2c(=O)c1Br | 2% | -51* | 25% | -3% | -20% | -8%
COc1ccc(C(=O)OCC(=O)NCCCc2ccccc2)cc1[N+](=O)[O-] | -5% | 2 | 126% | -4% | -3% | -26%
CCOc1cc(C2CC(=O)N3CN(C4CCCCC4)CSC3=C2C#N)ccc1O (stereo unspecified) | -29% | -60* | 35µM* | 6% | -13% | -17%
CCOc1cc(/C=C(\C#N)c2nc3ccccc3[nH]2)ccc1OC(C)C(=O)O (stereo unspecified) | -11% | ? | -13% | -18% | -5% | 4%
CCCCCN(CCCCC)C(=O)[C@H](CCC(=O)O)NC(=O)[C@H](Cc1ccc(OP(=O)(O)O)cc1)NC(C)=O | -14%[12 µM] | . | . | . | . | .
Cc1cccc(N2CCn3c2nc2c3c(=O)n(CCCc3ccccc3)c(=O)n2C)c1 | -29% | . | -3% | . | -10% | 89µM*
O=C(NCC[C@H]1CC[C@H](NS(=O)(=O)c2ccccc2F)[C@@H](CO)O1)c1ccc(F)cc1 | . | 0 | . | -2% | . | .
O=C1NC(=O)C(=Cc2ccccc2[N+](=O)[O-])S1 | -5% | ? | ? | 13% | 89µM* | .
CN(C)c1ccc(/C=C/c2cc(N(C)C)nc3ccccc23)cc1 | 10% | . | 34% | . | . | .
CCCCCCCNC1=CC(=O)CC(c2ccco2)C1 (stereo unspecified) | -25% | . | ? | -27% | -24% | 11µM*
COC(=O)N/N=C/c1cc(Br)ccc1O | -8% | 1 | -7% | -2% | -15% | 16µM*
O=C(Oc1ccc2c(c1)O/C(=C\c1ccncc1)C2=O)c1cccs1 | -4% | ? | ? | -14% | ? | 7%
N#CC(=Cc1ccc(O)cc1)C(N)=C(C#N)C#N | -1% | -69* | 79% | 0% | -8% | .
O=C1NC(=S)SC1=Cc1cccs1 | -3% | -67* | ? | -34% | -8% | .
COc1cc(Cl)c(C)cc1NC(=O)c1cc2ccc3cccnc3c2[nH]1 | -7% | . | ? | . | ? | 40µM*
Cc1ccc(OCC(=O)Nc2cccc(OCc3cc(=O)n4ccccc4n3)c2)cc1C | -5%[60.1 µM] | . | -13% | . | 11% | 23%
COc1cc(NS(=O)(=O)c2cc(NC(C)=O)ccc2OC)c(OC)cc1NC(=O)c1ccccc1 | -23% | ? | ? | -8%[11.6 µM] | 45µM* | .
Cc1cc(C)cc(C(O)c2ncc(-c3ccc(C(F)(F)F)cc3)[nH]2)c1 (stereo unspecified) | . | -2 | . | -7% | . | .
COc1ccc(NC(=O)CNC(=O)Cn2c(C)cc3ccccc3c2=O)cc1OC | 6% | 8 | 38% | -19% | -25% | 32µM*
O=C(Nc1cccc(C(=O)Nc2ccccc2C(=O)O)c1)c1cccc(Cl)c1 | 3% | ? | -3% | -23% | 12% | .
SMILES | Pol kappa inh | PI5P4Ka inh | Pol iota inh | WRN helicase inh | POLH inh | Pol beta inh
COc1ccc(-n2nc(C(=O)N3CCN(c4ccccc4OC)CC3)c3c4ccccc4n(C)c3c2=O)cc1Cl | -4% | . | 21% | . | -13% | 5%
COc1ccc(C(=O)Nc2ccc(-c3n[nH]c(=S)o3)cc2)cc1OC | 6% | -53* | -2% | -9% | -4% | 4%
CC(=O)Nc1ccc(S(=O)(=O)/N=C2/NC(=O)/C(=C\c3ccco3)S2)cc1 | ? | 2 | ? | -2%[11.6 µM] | 20µM* | 10µM*
Cc1cc(/C=N/NC(N)=S)c(O)c(/C=N/NC(N)=S)c1 | -4% | -64* | 44% | -8% | -10% | 13%
Cc1ccc(-n2ncc(C(=O)NC3CCCCC3)c2C2CCN(C(=O)OC(C)(C)C)CC2)cc1 | 0% | . | 9% | . | -16% | -16%
CC1(OC(=O)C2CCCC2)C(=O)C=C2C=C(c3ccsc3)N(CCCCO)C=C2C1=O (stereo unspecified) | 1% | -4 | 107% | 5% | -7% | 29%
Cc1ccc(Cl)cc1N1CCN(C(=O)CCS(=O)(=O)c2cc(Br)cc3c2N(C(=O)C2CC2)CC3)CC1 | -23% | . | 8% | . | 4% | -7%
O=S(=O)(NCCc1ccccc1)c1ccc(N2CCCCS2(=O)=O)cc1 | -9%[60.1 µM] | . | -6% | . | -6% | -5%
NC(=S)NN=C1c2cc(Cl)ccc2-c2c1cc(Cl)cc2[N+](=O)[O-] | 1% | -14 | 19% | 1% | 2% | .
CCN(CC)C(=O)c1sc2c(c1C)c(=O)n(CCc1ccccc1)c(=O)n2Cc1ccc(C)cc1 | -1%[60.1 µM] | . | -7% | . | -19% | -10%
O=C(Nc1ccncc1)c1cnn2c1NC(=C1CC1)C=C2C(F)F | -25% | . | 3% | . | . | .
CCOc1ccccc1CNC(=O)CCc1c(C)nn(-c2ccc(N3CCCCC3)nn2)c1C | 0% | . | -25% | . | -2% | 20%
COCCn1c(SCC(=O)NC2CCCC2)nc2cccnc21 | 13% | -2 | 10% | 2% | -8% | -11%
CCOC(=O)c1nn(-c2ccccc2)c(=O)c2c(NC(C)=O)scc12 | 0% | -4 | 36% | -8% | -7% | -24%
COc1cccc(-c2nc(N3CCNCC3)c3ccccc3n2)c1 | -3%[60.1 µM] | . | . | . | . | .
COc1ccccc1Nc1nc(NCCCN(C)C)nc(N)c1[N+](=O)[O-] | -19% | 0 | -21% | 79µM* | -24% | 18µM*
COCCCn1c(=N)c(C(=O)NCc2ccco2)cc2c(=O)n3ccccc3nc21 | -15% | . | 79µM* | . | -5% | -19%

Source: PubChem (National Center for Advancing Translational Sciences (NCATS))
